We go through 66 molecules from ChEMBL document CHEMBL4513216, “Probing the Open Global Health Chemical Diversity Library for Multistage-Active Starting Points for Next-Generation Antimalarials” (ACS Infect Dis, 2020).

Screen size: about 68,000 compounds; about 2,700 (4%) showed an effect of 50% or more. Shown is part of a subset that was picked to be rich in strong results.

The test system of this assay is Plasmodium berghei. Put plainly: Screen against P. berghei liver stage (PbLuc), transformed with Luciferase, at 2uM. It counts as functional, HepG2. As to conditions: tested at 2 uM.
As for `CCc1noc(CS(=O)(=O)Cc2ccccc2Cl)n1`, the INHIBITION was 61.32%.

As for `COC(=O)CNC(=O)c1scnc1C`, the INHIBITION is -7.24%. Consider `CCO[C@H]1COC[C@@H]1NC(=O)c1c[nH]nc1C1CCCCC1`, for which the INHIBITION came to -73.93%. For the molecule `COc1ncccc1CN1CCC2(CC1)CC(OCC1CC1)CO2` (stereo unspecified), the INHIBITION is -23.93%. As for `Cc1cc(Cc2ccccc2F)cc(C2CCCNC2)n1` (stereo unspecified), the INHIBITION amounted to 4.91%. Take `CC(C)NC(=O)C1CN(C(=O)Nc2ccccc2)CC12CCOCC2` (stereo unspecified): the INHIBITION was 47.1%. Regarding `COCCC(=O)N1CCc2c(CNc3ncccn3)cncc2C1`, the INHIBITION was 17.77%. As for `Cc1cc(C)cc(OCCN2CCn3c(C)nnc3C2)c1`, the figure is 20.41%. As to `CCCn1nccc1NC(=O)CN1CCC[C@H]1CO`, the INHIBITION is given as 13.53%. As for `Cc1noc(C)c1CN1CCN(c2ccnc(-c3ccccc3)n2)CC1`, the figure is -5.53%; as for `Cc1nc(N(C)C)nc(N(C)Cc2cnccn2)c1C`, 20.29%. The figure for `CC(C)(C)c1n[nH]cc1CNC1CCC(C(F)(F)F)CC1` (stereo unspecified) is 64.92%; for `Cc1nn(C)cc1CN1CCCC(n2c(=O)oc3ccc(Cl)cc32)C1` (stereo unspecified) it is 13.17%.

For the molecule `O=C(NCC(F)(F)F)C1CSCN1S(=O)(=O)c1ccccc1F` (stereo unspecified), the INHIBITION worked out at 14.06%.

For `CN(C)c1cc2c(nn1)CCN(C(=O)C1Cc3ccccc3O1)C2` (stereo unspecified), the INHIBITION stood at 11.24%. `Cc1cc(Br)cnc1NCCN1CCC(N(C)C)CC1`: the INHIBITION turned out to be 64.9%. As for `COc1ccc(C2SCC(=O)Nc3n[nH]cc32)c(OC)c1OC` (stereo unspecified), the figure is 2.66%; as for `COc1cccc(CCC2CCCN(C(=O)c3ccc(OC)o3)C2)c1` (stereo unspecified), 38.67%. On to `Cc1cc(CN2CC[C@H]3C[C@H](C(=O)N4CCC(C)CC4)O[C@H]3C2)no1`, for which the INHIBITION turned out to be 34.88%. The figure for `COc1ccc(CNC(=O)N2CCC(Cc3cnn(C)c3)C2)cc1C` (stereo unspecified) is 20.28%; for `CC1CN(C(=O)C2(c3ccc(F)cc3F)CCOCC2)CCO1` (stereo unspecified) it is 20.14%; for `CCOC(C)C(=O)NCCNS(C)(=O)=O` (stereo unspecified) it is 8.41%. Regarding `COc1ccc(S(=O)(=O)NCCCc2nnc3nc(C)cc(C)n23)cc1`, the INHIBITION was found to be 12.7%.

In the case of `CCOCCCNC(=O)c1nc2c(s1)CCCN2c1ccc(C)nn1`, the INHIBITION is listed as -14.63%. With `CCCS(=O)(=O)N1CCOC2(CCCN(c3ccc(C)nn3)C2)C1` (stereo unspecified), the INHIBITION came out at -15.73%. Turning to `Brc1ccc(NCc2ccc(Cn3ccnc3)cc2)nc1`, the INHIBITION was 74.17%.

For the molecule `CCn1cc(CN2CCCC(c3[nH]ncc3-c3ccc(C)cc3)C2)cn1` (stereo unspecified), the INHIBITION was found to be -20.72%. `Cc1ccc(C(=O)NCC(O)c2ccc(Cl)s2)c(=O)[nH]1` (stereo unspecified): the INHIBITION is recorded as 10.05%.

As to `Cc1n[nH]c(C)c1CCCNCc1cn(CCC(N)=O)c2ccccc12`, the INHIBITION came out at 42.2%. Turning to `CCCn1cnc2c1CN(S(=O)(=O)Cc1ccccc1)[C@H](C(=O)OC)C2`, the INHIBITION amounted to 60.6%. On to `COc1ccc(CN(Cc2cc(C)no2)C2CC2)cc1`, for which the INHIBITION came out at -16.88%. In the case of `CCn1c(CC2CCN(C(=O)C3CCOC3)CC2)nn(C)c1=O` (stereo unspecified), the INHIBITION amounted to -47.18%. As for `CC(C)(O)CCc1cccc(C(=O)NCCC2=CSC3=NCCCN23)c1`, the figure is 9.51%; as for `O=C1N(Cc2ccc(F)c(F)c2)CCCC1(O)CNCc1cccnc1` (stereo unspecified), -0.06%. As for `COc1cc(N2CCC3(CCCN(Cc4ccccn4)C3)C2)ncn1` (stereo unspecified), the figure is -21.32%; as for `COc1ccc(CN2CCC3(CCCN(c4ncc(F)cn4)C3)C2)cc1` (stereo unspecified), -50.35%.

Consider `Cn1cc(NS(=O)(=O)c2ccc(C(F)(F)F)cc2)ccc1=O`, for which the INHIBITION is given as 21.83%. For the molecule `O=C1CCCC2=Nc3nonc3NC(c3ccc(Cl)cc3Cl)C12` (stereo unspecified), the INHIBITION is listed as -53.9%. `CNc1cc(C2CCCN2C(=O)CCc2cnn(C)c2C)ccn1` (stereo unspecified): the INHIBITION amounted to 73.23%. As for `O=C(c1cccnc1O)N1CCN(Cc2ccccc2F)CC1`, the INHIBITION amounted to -24.15%. In the case of `Cc1nnc(NC(=O)CN2CCc3c(nc(C4CC4)n3C)C2)s1`, the INHIBITION is 51.94%. For `CN(C)C(=O)c1nc(CN2C(=O)OC[C@@H]2c2ccccc2)no1`, the INHIBITION is recorded as 18.19%.

Turning to `COCCN1C[C@H]2CN(Cc3cccc(OC)c3)CCN2C1=O`, the INHIBITION came out at 36.44%.

`Cc1ocnc1C(=O)N1CCC2(CC1)c1nc[nH]c1CCN2CC(C)C`: the INHIBITION came out at 52.83%. As for `CC(C)(O)CN1CCN(C(=O)COCC(F)(F)F)CC1`, the figure is 13.76%; as for `COCCC1COC2(CCN(C(=O)c3cccnc3)CC2)C1` (stereo unspecified), 1.81%; as for `C[C@H]1CN(C(=O)c2cscn2)C[C@@]12CCN(c1ccsc1)C2=O`, 55.8%. The figure for `CCCS(=O)(=O)N1CCC(n2nc(-c3cc(C)oc3C)ccc2=O)CC1` is -17.72%; for `Cn1ccc(NC(=O)Cc2cccc(F)c2)n1` it is 19.89%. In the case of `NC(=O)C(NC(=O)COC1CCCCC1)c1ccccc1` (stereo unspecified), the INHIBITION came out at 35.94%. `CN(CC(=O)N1CC(C)(C)[C@@](C)(O)C1)Cc1ccncc1`: the INHIBITION is reported as 32.07%.

In the case of `CCc1nc(CN2CCCN(C(=O)c3ccco3)CC2)cs1`, the INHIBITION worked out at 70.27%. For `COc1c(CNCc2ccc(N3CCCC3)nc2)c(C(C)C)nn1C`, the INHIBITION is 20.57%. Take `C[C@H]1C[C@H]2CN(S(=O)(=O)c3ccc(F)cc3)CC[C@@H]2O1`: the INHIBITION came out at -21.77%. On to `CS(=O)(=O)CCN(CCCO)C1CCc2ccccc21` (stereo unspecified), for which the INHIBITION is listed as 14.3%. Consider `C1CCCN(c2nc(C3CC3)no2)CC1`, for which the INHIBITION was 28.02%. Turning to `O=C(CN1CCN(c2ncccn2)[C@@H]2CS(=O)(=O)C[C@@H]21)N1CCCCC1`, the INHIBITION was 14.19%.

For the molecule `CN(C)c1ccc(C(=O)NCCCNc2ccc(C(F)(F)F)cn2)cc1`, the INHIBITION is listed as 25.74%.

`C[C@H]1C[C@H]2CN(Cc3ccccn3)CC[C@@H]2O1`: the INHIBITION is reported as 66.23%. For `N#CC1(NC(=O)CNCCn2cccn2)CCCCC1`, the INHIBITION was found to be -45.11%. As for `CCn1c(C2CCN(C(=O)c3cc(CC(C)C)on3)CC2)nn(C)c1=O`, the figure is -5.44%. Turning to `CC(C)c1nccc(C2CC(=O)Nc3n[nH]c(C4CCC4)c32)n1` (stereo unspecified), the INHIBITION is 53.33%. Turning to `O=C(CCc1ccco1)NS(=O)(=O)Cc1ccon1`, the INHIBITION was 50.59%.

For `O=C(CC[C@@H]1CCCN2CCCC[C@H]12)NCCc1cc(O)ncn1`, the INHIBITION was -20.38%. Consider `Cc1ncsc1CN1C[C@@H]2CN(Cc3cccnc3)CCO[C@@H]2C1`, for which the INHIBITION was found to be 54.13%. The figure for `CN(C)CCOCC1CN(Cc2cccs2)Cc2ccnn2C1` (stereo unspecified) is -85.93%.
